The source of these data is PubChem BioAssay (EPA / NIEHS).

SMILES strings stand for the structures. Results filed as inconclusive are left out. Active and inactive are the calls of the source. How the source made its calls: active means hit-call score of the fitted dose curve at least 0.9, where 1 is the maximum; inconclusive means response in the unintended direction; inactive means score below 0.9.

The first experiment can be described thus: ACEA_AR_agonist_AUC_viability: ACEA Biosciences xCELLigence Real-Time Cell Analysis on Androgen Receptor Agonism for Viability (AID 2283775).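 On AC50: viability read 80 hours after compound addition.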 The essentials: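 22Rv1 cells; impedance growth kinetics; 8-pt 1:4 dilutions from 100 uM top final, ≤0.5% DMSO; n = 2; 80 h read; AUC viability, loss-of-signal vs DMSO.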
In the case of `CC(C)=CC1C(C(=O)OCN2C(=O)C3=C(CCCC3)C2=O)C1(C)C` (stereo not drawn), the half-maximal activity concentration (AC50) is 44 µM (active).

Regarding `FC(F)C(F)(F)OCC(Cn1cncn1)c1ccc(Cl)cc1Cl` (stereo not drawn), the AC50 was 66.4 µM (active).

`CON=C(C(=O)OC)c1ccccc1CON=C(C)c1cccc(C(F)(F)F)c1`: the AC50 was 26.4 µM (active).

As for `CCC(CC)Nc1c([N+](=O)[O-])cc(C)c(C)c1[N+](=O)[O-]`, the AC50 is 64.5 µM (active).

On to `O=C(O)c1cc(Oc2ccc(C(F)(F)F)cc2Cl)ccc1[N+](=O)[O-]`, for which the AC50 was 50 µM (active).

As for `C[N+]1(C)CCCCC1`, the molecule was called inactive.

`Cc1nn(-c2cc(NS(C)(=O)=O)c(Cl)cc2Cl)c(=O)n1C(F)F`: the outcome was inactive.

For `COP(=O)(OC)OC(Br)C(Cl)(Cl)Br` (stereo not drawn), the AC50 is 75.1 µM (active).

For the molecule `CCCCSP(=O)(SCCCC)SCCCC`, the AC50 was 78.1 µM (active).

With `CC(C)[C@H](C(=O)O[C@H](C#N)c1cccc(Oc2ccccc2)c1)c1ccc(Cl)cc1`, the AC50 is 17.2 µM (active).

On to `CN(C)NC(=O)CCC(=O)O`, for which the result was inactive.

Consider `Cc1ccn2nc(S(=O)(=O)Nc3c(F)cccc3F)nc2n1`, for which the outcome was inactive.

Consider `CCc1cccc(CC)c1N(COC)C(=O)CCl`, for which the AC50 was 50 µM (active).

Take `CC(C1CC1)C(O)(Cn1cncn1)c1ccc(Cl)cc1` (stereo not drawn): the AC50 was 49.8 µM (active).

For the molecule `CCOP(=S)(OCC)SCCSCC`, the AC50 is 78.1 µM (active).

On to `CSc1nc(NC(C)C)nc(NC(C)C)n1`, for which the molecule was called inactive.

With `COc1ccc(C(=CC(=O)N2CCOCC2)c2ccc(Cl)cc2)cc1OC`, the molecule was called inactive.

For `CC(COc1ccc(Oc2ccccc2)cc1)Oc1ccccn1` (stereo not drawn), the AC50 was 58.9 µM (active).

As for `CSc1nnc(C(C)(C)C)c(=O)n1N`, the call was inactive.

On to `CNC(=O)ON=C(C)SC`, for which the molecule was called inactive.

`CCOC(=O)COc1cc(-c2nn(C)c(OC(F)F)c2Cl)c(F)cc1Cl`: the molecule was called inactive.

Regarding `CNC(=O)ON=C(SC)C(=O)N(C)C`, the result was inactive.

With `CCCCOC(=O)c1ccccc1C(=O)O`, the outcome was inactive.

Turning to `CC(C)N(C(=O)SCC(Cl)=C(Cl)Cl)C(C)C`, the AC50 was 89.9 µM (active).

Consider `CCCOc1nn(C(=O)NS(=O)(=O)c2ccccc2C(=O)OC)c(=O)n1C`, for which the call was inactive.

Regarding `CNC(=O)Oc1cccc2c1OC(C)(C)O2`, the molecule was called inactive.

Turning to `CNc1cnn(-c2cccc(C(F)(F)F)c2)c(=O)c1Cl`, the molecule was classed as inactive.

Regarding `CCCCOC(=O)[C@@H](C)Oc1ccc(Oc2ccc(C#N)cc2F)cc1`, the AC50 was 27.6 µM (active).

A further experiment in a line: ACEA_AR_antagonist_AUC_viability: ACEA Biosciences xCELLigence Real-Time Cell Analysis on Androgen Receptor Antagonism for Viability (AID 2283776).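 Further: 22Rv1 human prostate cancer cells growing on impedance electrode plates; area under impedance growth curve at 80 h after dosing as viability; hits lower the growth signal relative to DMSO meaning cytotoxicity.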 The gist of the method:
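Viability endpoint from label-free cell-index monitoring: 22Rv1 cultures treated with an eight-point 1:4 dilution series starting at 100 uM final, AUC at 80 h fitted against DMSO.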
As to `CC(C)=CC1C(C(=O)OCN2C(=O)C3=C(CCCC3)C2=O)C1(C)C` (stereo not drawn), the AC50 is 48.1 µM (active).

With `FC(F)C(F)(F)OCC(Cn1cncn1)c1ccc(Cl)cc1Cl` (stereo not drawn), the AC50 is 60.5 µM (active).

As to `CN1COCN(Cc2cnc(Cl)s2)C1=N[N+](=O)[O-]`, the call was inactive.

For the molecule `CCOP(=O)(OCC)Oc1cc(C)nc(C(C)C)n1`, the outcome was inactive.

`COc1cccc(C(=O)NN(C(=O)c2cc(C)cc(C)c2)C(C)(C)C)c1C`: the AC50 was 76.4 µM (active).

Turning to `CON=C(C(=O)OC)c1ccccc1CON=C(C)c1cccc(C(F)(F)F)c1`, the AC50 is 14.5 µM (active).

For the molecule `CCC(CC)Nc1c([N+](=O)[O-])cc(C)c(C)c1[N+](=O)[O-]`, the AC50 was 50 µM (active).

As to `O=C(O)c1cc(Oc2ccc(C(F)(F)F)cc2Cl)ccc1[N+](=O)[O-]`, the result was inactive.

Regarding `C[N+]1(C)CCCCC1`, the molecule was called inactive.

On to `Cc1nn(-c2cc(NS(C)(=O)=O)c(Cl)cc2Cl)c(=O)n1C(F)F`, for which the call was inactive.

Consider `CN(C)C(=O)Nc1cccc(C(F)(F)F)c1`, for which the call was inactive.

As to `COP(=O)(OC)OC(Br)C(Cl)(Cl)Br` (stereo not drawn), the AC50 is 61.3 µM (active).

As for `CC(Oc1cccc(Cl)c1)C(=O)O` (stereo not drawn), the molecule was classed as inactive.

On to `CCCCSP(=O)(SCCCC)SCCCC`, for which the concentration at half-maximal activity (AC50) was 67.1 µM (active).

Turning to `CCNc1nc(Cl)nc(NC(C)(C)C#N)n1`, the AC50 was 27 µM (active).

Consider `CN(C)NC(=O)CCC(=O)O`, for which the result was inactive.

In the case of `Cc1ccn2nc(S(=O)(=O)Nc3c(F)cccc3F)nc2n1`, the call was inactive.

`COc1cc(OC)nc(Sc2cccc(Cl)c2C(=O)O)n1`: the molecule was called inactive.

For the molecule `CCc1cccc(CC)c1N(COC)C(=O)CCl`, the AC50 is 50 µM (active).

Turning to `CC(C1CC1)C(O)(Cn1cncn1)c1ccc(Cl)cc1` (stereo not drawn), the AC50 is 49.8 µM (active).

`CCOP(=S)(OCC)SCCSCC`: the AC50 was 80.6 µM (active).

As to `CSc1nc(NC(C)C)nc(NC(C)C)n1`, the molecule was called inactive.

Regarding `COc1ccc(C(=CC(=O)N2CCOCC2)c2ccc(Cl)cc2)cc1OC`, the AC50 is 15.2 µM (active).

As to `CC(COc1ccc(Oc2ccccc2)cc1)Oc1ccccn1` (stereo not drawn), the AC50 is 64.6 µM (active).

`CSc1nnc(C(C)(C)C)c(=O)n1N`: the outcome was inactive.

For the molecule `CNC(=O)ON=C(C)SC`, the outcome was inactive.

For the molecule `CCOC(=O)COc1cc(-c2nn(C)c(OC(F)F)c2Cl)c(F)cc1Cl`, the concentration at half-maximal activity (AC50) was 16.6 µM (active).

With `CNC(=O)ON=C(SC)C(=O)N(C)C`, the outcome was inactive.

In the case of `CCCCOC(=O)c1ccccc1C(=O)O`, the result was inactive.

On to `Nc1nc(N)nc(NC2CC2)n1`, for which the call was inactive.

Consider `CC(C)N(C(=O)SCC(Cl)=C(Cl)Cl)C(C)C`, for which the AC50 was 81 µM (active).

For `CCCOc1nn(C(=O)NS(=O)(=O)c2ccccc2C(=O)OC)c(=O)n1C`, the outcome was inactive.

Consider `CNC(=O)Oc1cccc2c1OC(C)(C)O2`, for which the molecule was classed as inactive.

Turning to `CNc1cnn(-c2cccc(C(F)(F)F)c2)c(=O)c1Cl`, the molecule was classed as inactive.

In the case of `CCCCOC(=O)[C@@H](C)Oc1ccc(Oc2ccc(C#N)cc2F)cc1`, the AC50 is 62.3 µM (active).
